# Assay outcomes deposited in PubChem BioAssay by University of Kansas High Throughput Screening Laboratory.
# Shown are actives, neighbours in structure and some others; about 3.6% of the full set was active somewhere.
# Pf apPOL block: Pf-apPOL DNA polymerase inhibition; Recombinant Pf-apPOL, molecular beacon fluorescence, 1.5 h; inhibition, % at 10 µM; 0.25% of 210,000 active; AID 1794808
# mHTT-CaM PPI inh: disrupts binding of mutant huntingtin to calmodulin; P42858; AlphaScreen His-mHTT/GST-CaM binding, luminescence; inhibition, % at 15 µM; 3.6% of 190,000 active; AID 1671202;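 further: 0% = both proteins with DMSO and 100% = one protein alone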
# Target sequence (P42858 whole entry, looked up, stated change not applied): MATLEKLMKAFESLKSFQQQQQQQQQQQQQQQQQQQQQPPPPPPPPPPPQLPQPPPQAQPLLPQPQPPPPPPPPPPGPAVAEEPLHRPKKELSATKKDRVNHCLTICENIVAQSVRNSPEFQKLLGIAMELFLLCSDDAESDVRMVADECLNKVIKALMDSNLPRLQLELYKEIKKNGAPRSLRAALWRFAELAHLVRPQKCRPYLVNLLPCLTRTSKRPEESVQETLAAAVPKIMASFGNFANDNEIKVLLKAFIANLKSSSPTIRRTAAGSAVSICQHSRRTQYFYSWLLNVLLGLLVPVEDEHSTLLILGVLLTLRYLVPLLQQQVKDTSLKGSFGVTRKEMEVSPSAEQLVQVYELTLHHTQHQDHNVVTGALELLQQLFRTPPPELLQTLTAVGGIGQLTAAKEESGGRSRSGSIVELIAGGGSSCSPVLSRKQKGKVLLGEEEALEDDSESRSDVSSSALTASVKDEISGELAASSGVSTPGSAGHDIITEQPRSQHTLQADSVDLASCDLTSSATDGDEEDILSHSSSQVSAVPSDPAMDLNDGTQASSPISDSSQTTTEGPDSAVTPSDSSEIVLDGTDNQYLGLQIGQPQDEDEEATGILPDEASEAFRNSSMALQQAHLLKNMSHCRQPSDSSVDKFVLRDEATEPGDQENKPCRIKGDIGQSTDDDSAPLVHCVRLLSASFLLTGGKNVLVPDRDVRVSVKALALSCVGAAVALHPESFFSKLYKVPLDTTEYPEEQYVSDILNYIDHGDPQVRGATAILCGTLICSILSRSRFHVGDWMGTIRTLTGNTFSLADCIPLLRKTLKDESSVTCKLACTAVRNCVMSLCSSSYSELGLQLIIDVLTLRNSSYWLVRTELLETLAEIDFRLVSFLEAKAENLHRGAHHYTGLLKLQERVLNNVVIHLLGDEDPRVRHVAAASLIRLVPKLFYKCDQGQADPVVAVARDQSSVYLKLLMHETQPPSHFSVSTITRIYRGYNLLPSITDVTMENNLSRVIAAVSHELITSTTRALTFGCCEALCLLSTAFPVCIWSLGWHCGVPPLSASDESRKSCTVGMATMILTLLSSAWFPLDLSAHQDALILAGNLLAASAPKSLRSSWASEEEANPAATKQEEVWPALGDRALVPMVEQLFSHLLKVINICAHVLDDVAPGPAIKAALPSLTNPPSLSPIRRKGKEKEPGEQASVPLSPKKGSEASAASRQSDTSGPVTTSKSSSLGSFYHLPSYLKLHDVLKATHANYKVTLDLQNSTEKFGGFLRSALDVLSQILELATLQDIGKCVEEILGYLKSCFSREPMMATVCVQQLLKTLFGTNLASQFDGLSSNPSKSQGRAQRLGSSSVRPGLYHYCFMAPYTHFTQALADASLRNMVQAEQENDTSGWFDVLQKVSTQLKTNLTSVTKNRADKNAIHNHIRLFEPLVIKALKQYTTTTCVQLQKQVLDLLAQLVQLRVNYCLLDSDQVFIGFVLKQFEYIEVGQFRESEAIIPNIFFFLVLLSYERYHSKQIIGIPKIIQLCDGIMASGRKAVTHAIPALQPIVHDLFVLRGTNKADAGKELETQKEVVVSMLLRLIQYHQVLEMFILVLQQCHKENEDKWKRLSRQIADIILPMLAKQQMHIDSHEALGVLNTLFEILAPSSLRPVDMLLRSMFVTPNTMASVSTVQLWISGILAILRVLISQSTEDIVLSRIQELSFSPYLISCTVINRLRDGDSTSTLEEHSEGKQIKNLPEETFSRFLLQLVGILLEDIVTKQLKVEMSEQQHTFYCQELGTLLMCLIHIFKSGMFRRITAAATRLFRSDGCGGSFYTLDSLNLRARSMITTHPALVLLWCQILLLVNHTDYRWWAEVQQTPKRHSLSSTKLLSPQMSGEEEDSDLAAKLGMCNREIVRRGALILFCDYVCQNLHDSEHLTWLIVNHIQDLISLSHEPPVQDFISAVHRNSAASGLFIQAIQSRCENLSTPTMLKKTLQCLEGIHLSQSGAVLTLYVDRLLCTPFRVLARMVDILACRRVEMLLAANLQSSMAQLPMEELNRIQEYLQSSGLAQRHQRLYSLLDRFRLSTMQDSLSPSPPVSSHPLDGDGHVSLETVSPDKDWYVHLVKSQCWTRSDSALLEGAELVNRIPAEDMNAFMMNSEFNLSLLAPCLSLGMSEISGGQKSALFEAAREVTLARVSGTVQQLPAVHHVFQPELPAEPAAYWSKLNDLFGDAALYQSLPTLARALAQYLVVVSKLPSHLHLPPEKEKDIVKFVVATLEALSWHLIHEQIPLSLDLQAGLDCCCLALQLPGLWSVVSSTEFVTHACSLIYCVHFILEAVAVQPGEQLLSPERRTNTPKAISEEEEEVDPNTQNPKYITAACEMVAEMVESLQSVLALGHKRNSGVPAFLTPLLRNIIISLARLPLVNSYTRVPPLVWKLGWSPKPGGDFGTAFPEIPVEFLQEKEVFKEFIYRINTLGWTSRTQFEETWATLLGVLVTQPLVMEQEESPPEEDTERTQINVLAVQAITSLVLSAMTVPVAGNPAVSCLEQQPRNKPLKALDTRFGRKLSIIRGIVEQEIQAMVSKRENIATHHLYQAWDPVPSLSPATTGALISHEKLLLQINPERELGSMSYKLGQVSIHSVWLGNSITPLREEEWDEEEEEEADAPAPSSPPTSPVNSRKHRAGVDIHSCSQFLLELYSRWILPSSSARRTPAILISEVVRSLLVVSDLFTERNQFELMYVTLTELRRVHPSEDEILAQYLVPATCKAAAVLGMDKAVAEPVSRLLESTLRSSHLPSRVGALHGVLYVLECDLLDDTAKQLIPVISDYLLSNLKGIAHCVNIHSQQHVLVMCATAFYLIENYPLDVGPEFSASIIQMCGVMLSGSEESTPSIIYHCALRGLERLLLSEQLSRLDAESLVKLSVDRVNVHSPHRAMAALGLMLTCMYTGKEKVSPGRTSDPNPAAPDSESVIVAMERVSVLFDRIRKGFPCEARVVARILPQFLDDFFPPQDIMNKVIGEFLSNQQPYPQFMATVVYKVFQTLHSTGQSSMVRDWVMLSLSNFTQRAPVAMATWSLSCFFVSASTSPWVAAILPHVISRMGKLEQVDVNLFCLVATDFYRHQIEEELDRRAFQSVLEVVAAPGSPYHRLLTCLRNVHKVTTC
# * = called active by the depositor; nt = no result given. No stated cut-off is given here; in the data, active means inhibition above about 50%; inactive means the rest.
SMILES,Pf apPOL block,mHTT-CaM PPI inh
CN(CC(=O)N1N=C(c2cccs2)CC1c1ccccc1)C(=O)C1CCCC1 (stereo not drawn),-1,21
O=C(Nc1ccc(C(F)(F)F)cc1)C(NS(=O)(=O)c1cccs1)c1ccccc1 (stereo not drawn),-1,84*
Fc1ccccc1Cc1nc(-c2cccc(-c3ccn[nH]3)c2)no1,-3,36
CCc1cccc(CC)c1NC(=O)Cc1ccc([N+](=O)[O-])cc1,0,-2
O=[N+]([O-])c1c(Cl)cc(O)c2c1C1C=CCC1C(c1ccc(Br)cc1)N2 (stereo not drawn),-4,98*
NCc1cccc(Oc2ccccc2)c1,-13,-5
Cc1ccc(Nc2cc(-n3cccn3)ncn2)cc1,-4,0
COc1ccccc1C(=O)Nc1nnc(C2CC(=O)N(c3ccccc3)C2)o1 (stereo not drawn),-2,17
Cc1ccccc1CNc1ccc(-c2nc(-c3ccccc3)no2)cn1,1,-6
Cc1ccc2[nH]cc(CCN3CC(C(=O)Nc4nc5c(C)cccc5s4)CC3=O)c2c1 (stereo not drawn),-1,81*
COc1ccccc1C1SCCN1C(=O)Nc1ccc(Cl)c(Cl)c1 (stereo not drawn),-6,97*
COc1ccc(Cl)cc1NC(=O)NCc1ccc(C)n1C,-6,nt
O=C(Nc1ccc2c(c1)OCCO2)C1CCCN(c2cnn(Cc3ccccc3)c(=O)c2)C1 (stereo not drawn),-4,35
O=C(Nc1c2c(nn1-c1cccc(Cl)c1)CSC2)c1ccc(Br)o1,-4,10
O=C1NN(c2ccc(Br)cc2)C(=O)/C1=C/c1ccc([N+](=O)[O-])o1,5,97*
CC(=O)c1ccc(NS(=O)(=O)c2ccc(N/C=C/C(=O)c3cccs3)cc2)cc1,60*,2
CC1(C)CC(=O)C2=C(C1)N(c1ccc(F)cc1)C(N)=C(C#N)C2c1cc(Br)cs1 (stereo not drawn),-4,81*
Cc1nccn1CC(O)Cn1c2ccc(Cl)cc2c2cc(Cl)ccc21 (stereo not drawn),3,100*
CC1C(=O)N(Cc2cn(Cc3ccco3)nn2)CCS(=O)(=O)N1Cc1ccc(-c2cccnc2)cc1 (stereo not drawn),-3,7
O=C(NCc1c(F)cccc1F)C(=O)Nc1ccncc1,-2,-10
CCOC(=O)N1CCc2nn(CC(=O)NCc3ccc(F)cc3)c(=O)cc2C1,-2,5
CCNC(=O)c1c(-c2cccc(F)c2)noc1C,-4,1
Cc1ccc2ncn(C3CCN(C(=O)C(C)Oc4ccccc4)CC3)c2c1 (stereo not drawn),-4,9
COc1ccc(C2Nc3c(C)ccc(Cl)c3C3C=CCC32)cc1[N+](=O)[O-] (stereo not drawn),-6,33
Cc1[nH]nc(CC(C)C)c1NC(=O)c1ccccc1F,-4,0
SMILES,Pf apPOL block,mHTT-CaM PPI inh
CCCN(CCC)C(=O)c1cnn(-c2ccccc2)c1NC(=O)c1ccc(C)cc1,-5,16
O=[N+]([O-])c1ccc(NNc2ccccc2)c([N+](=O)[O-])c1,nt,69*
CCOC(=O)CCC(=O)Nc1nn(C)c2c1C(c1ccccc1)CC(=O)N2 (stereo not drawn),-2,-12
O=C(NCCc1ccncc1)C1CCc2nc(N3CCCCC3)ncc2C1 (stereo not drawn),-5,5
Cc1[nH]nc(-c2ccc(O)cc2O)c1Oc1ccccc1F,-9,42
COc1ccc(N(C)C(=O)c2nc(C)n(C3CCN(C)CC3)c2C)cc1,6,76*
Cc1ccc2nc3c(N)c(Cl)cc4c3c(c2c1)-c1ccccc1C4=O,-3,61*
CCC(=O)N1CCc2sc(S(=O)(=O)Nc3ccc(Cl)cc3F)cc2C1,-4,10
O=c1oc(/C=C/c2ccc([N+](=O)[O-])cc2)nc2ccccc12,2,5
Cn1c(NN)nc2sc3c(c2c1=O)CC(C)(C)OC3,-4,36
C/C=C(\C)CN1CCN(C/C=C/c2ccccc2)CC1,7,7
O=C(NCc1cccnc1)c1cc(-c2ccc(Br)s2)nc2ccccc12,-7,-3
O=C(NC1CC(O)C(CO)C1)c1ccc2cc[nH]c2c1 (stereo not drawn),0,4
CCN(CC)S(=O)(=O)c1ccc(C(=O)Nc2nnc(-c3cccc(OC)c3)o2)cc1,-10,22
OCCN(CCO)CC(O)COc1ccc(C23CC4CC(CC(C4)C2)C3)cc1 (stereo not drawn),-1,15
O=C(O)C1CSC(c2ccc(Cl)c(Cl)c2)N1 (stereo not drawn),4,2
N#CC1=C(N)N(c2ccccc2)C2=C(C(=O)CCC2)C1c1cccs1 (stereo not drawn),-10,30
Cc1ccc(CN2CCC3(CC2)N=C(c2ccccc2)C(=O)N3)cc1,-7,54*
COCCCNC(=O)C1CCN(Cc2cc3ccccc3n2Cc2ccccc2C)CC1,2,64*
O=C(c1nc2ccccc2s1)N(CCc1cccs1)C1CC1,-5,-38
CCCc1nn(-c2ccc(Cl)c(Cl)c2)c(C(C)C)c1C(=O)N1CCOCC1,0,62*
COc1ccc(Cn2c(Oc3ccccc3)nc3c2c(=O)n(C)c(=O)n3C)cc1,1,-6
Cc1sc2cc(C(=O)N3CCCCC3)[nH]c2c1CN1CCOCC1,4,31
NC(=O)c1cc(Br)cc2c3c([nH]c12)CCCC3,4,62*
